High-throughput results deposited in PubChem BioAssay by National Center for Advancing Translational Sciences (NCATS).
Rows were chosen to be rich in hits. Some 2.1% of all compounds tested hit in one or more screens of this group.
TDP-43 yeast inh: qHTS of TDP-43 Inhibitors; TDP-43 expressing yeast growth rescue, BacTiter-Glo, 24 h; Potency, µM (doses to about 46.1 µM), inactives show at the highest dose growth rescue (activation), hits mostly activators; hit rate 1.8% among 410,000; also: % of control where 0% means no effect; nearly all actives have a fitted effect of over 50% in size
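In this qHTS, compounds that restore growth of yeast expressing TDP-43 appear as activators. Cells (OD600=0.02, galactose medium, raffinose-pregrown) are incubated with compound 24 hr at 30 deg C and growth is quantified by BacTiter-Glo.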
aSyn rescue: qHTS of alpha-syn Inhibitors; hit rate 0.14% among 370,000; Potency, µM (series often up to 46.1 µM), without a hit: at the top dose growth rescue (activation), hits mostly activators; Yeast expressing alpha-synuclein, growth rescue, BacTiter-Glo, 24 h; also: % of control where 0% means no effect; nearly all actives have a fitted effect of over 65% in size
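Screening used galactose-induced yeast with toxic alpha-synuclein levels, exposed to compound for 24 hr at 30 deg C. Cell growth, read with BacTiter-Glo luminescence, gave the measured signal.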
FUS suppressor: qHTS for Suppressors of FUS Proteinopathy: Primary screen using FUS-linked yeast assay; S. cerevisiae FUS-expressing, growth rescue, OD600, 24 h; Potency, µM (titrated, usually from 76.6 µM), hits mostly activators; hit rate 0.24% among 390,000; AID 1347120, 2019;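 also: plate controls were DMSO vehicle for no effect and reference control for full effect; nearly all actives have a fitted effect of over 55% in size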
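Galactose (2%) drives FUS expression in yeast precultured in raffinose; seeding density OD 0.005. Test compounds incubated 24hr at 30C and 99% humidity before absorbance at 600 nm was measured.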
Abeta rescue: qHTS for compounds that reverse cellular toxicity of Amyloid beta (A-beta) peptide in yeast: Primary Screen. Potency, µM (highest dose often 46.1 µM), actives largely listed as activators. yeast expressing A-beta42, growth rescue, OD600, 48 h; response scale: 0% DMSO, 100% iron-clioquinol control. AID 1347071, 2019. hit rate 0.063% among 410,000; also: nearly all actives have a fitted effect of over 55% in size
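Growth rescue measured by 600 nm absorbance after 48 h yeast culture at 30 C with compound. Values normalized between DMSO and an equimolar ferric chloride plus clioquinol control.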
* = called active by the depositor; i = inactive; ? = inconclusive; . = no result shown; [ ] = remark or other dose. Calls follow the shape of the dose curve; as a rule, active = well fitted curve in the direction sought with a large enough effect; inconclusive = small, poorly fitted or top-dose-only effect, or another doubt; inactive = no such curve, though single readings can be large; an effect the other way counts as inactive or inconclusive. Potency is read from the fitted curve at half-maximal effect.

SMILES	TDP-43 yeast inh	aSyn rescue	FUS suppressor	Abeta rescue
O=[N+]([O-])CC(c1ccc(F)cc1)c1c[nH]c2ccccc12 (centres undefined)	18µM*	?	i	?
COc1cccc(-c2nnc(NC(=O)c3ccc(Cl)s3)o2)c1	10µM*	?	i	?
Cc1ccc2c(c1)N(C(=O)CCC(=O)NC1CCCCCC1)CC(C)O2 (centres undefined)	20%	?	i	i
Cc1cc(Nc2cccc(Cl)c2)c2ccccc2n1	-25%	-5%	i	i
Cc1ccc2cc3cc(C(=O)N4CCN(Cc5ccccc5)CC4)sc3nc2c1	16%	0%	i	i
O=C1CCCCCN1Sc1ccccc1	16µM*	-19%	i	?
COc1cc2nc(/C=C/c3cc(OC)c(OC)c(OC)c3)sc2cc1SC	-22%	-3%	?	i
CNC(=O)Cn1nc(C)c(S(=O)(=O)N2CCOCC2)c1C	7%	-1%	i	i
O=C(COC(=O)C12CC3CC(CC(Br)(C3)C1)C2)Nc1cccc(S(=O)(=O)N2CCOCC2)c1	0%	2%	i	i
Clc1ccccc1Nc1nc(-c2ccncc2)nc2ccccc12	35µM*	1%	i	i
Cc1ccc(NC(=O)c2cc(S(=O)(=O)NCCC3=CCCCC3)ccc2F)cc1	22µM*	9%	.	i
CCc1cc(C(=O)Cc2ccc(F)cc2)c(O)cc1O	13µM*	8%	i	i
Cc1ccc(SCCNC(=O)c2ccc(C)c(S(=O)(=O)Nc3cccc(C)c3)c2)cc1	-9%	20%	32µM*	i
N/C(=N\OC(=O)c1ccco1)c1ccc(Br)cc1	14µM*	-48%	i	i
CN(C)[C@@H]1CCN(c2cccc3c2S(=O)(=O)N2CC[C@@H](C2)O3)C1	.	.	i	.
O=C1C(Cl)=C(N2CCC(C(=O)O)CC2)C(=O)c2ccccc21	18µM*	-1%	i	i
Cc1cc(C)c2c(N)c(C(=O)Nc3ccccc3Br)sc2n1	12%	-4%	i	i
Cc1c(NC(=O)C2CCCN(S(=O)(=O)c3c(C(C)C)cc(C(C)C)cc3C(C)C)C2)c(=O)n(-c2ccccc2)n1C (centres undefined)	.	.	i	.
CCOc1ccc(S(=O)(=O)c2cn(Cc3ccc(C)cc3)c3ccc(OC)cc3c2=O)cc1	21%	.	16µM*	i
COc1cc(C=O)ccc1OCc1cccc(Br)c1	20µM*	14%	.	i
O=C(CSc1nc2c([nH]c3ccccc32)c(=O)n1-c1ccc(Cl)cc1)NCc1ccccc1	22%	3%	i	i
Cc1ccc(OCC(=O)Nc2ccc(F)cc2)c([N+](=O)[O-])n1	10%[9.22 µM]	7%	i	i
CC(=O)Nc1cc([N+](=O)[O-])cc(NC(C)=O)c1NC(C)=O	.	-13%	.	.
Cc1cccc(-c2cc(NC(=O)c3ccccc3C)n(-c3ccccc3)n2)c1	20µM*	.	i	i
CC1=C(C)CC(C(=O)Nc2ccc3c(c2)OCO3)C(C(=O)O)C1 (centres undefined)	-16%	-2%	i	i
COc1ccc(OCC(=O)NCC2(N3CCN(C)CC3)CCCCC2)cc1	1%	.	i	i
COc1ccccc1NC(=O)C1=C(C)Nc2nc(SC)nn2C1c1ccccc1Cl (centres undefined)	11%	.	i	i
O=C(O)c1ccccc1C(=O)OC1CCCC2CCCC21 (centres undefined)	22µM*	18%	.	i
